Consider 40 compounds from PubChem BioAssay (NCATS).

SMILES strings stand for the structures. Inconclusive results are not listed. A call without a number means that no potency is given here. Activity calls are given as the source filed them. Calls come from the whole dose curve; as a rule, active = well fitted inhibition curve with a large enough effect; inconclusive = small, poorly fitted or top-dose-only effect; inactive = flat fitted curve, though single readings scatter.
Potency is the fitted concentration of half-maximal effect.

This assay deals with astro (control astrocytes). The assay is described as follows: Drug repurposing screens with cells derived from glioblastoma tumor samples (AID 1345199). Note: nearly all actives have a fitted effect of over 40% in size. The conditions noted are these: viability, ATP luminescence, 48 h; series mostly up to 45.9 µM. The method, then:
CD133+ cells were isolated from GBM patient biopsies and cultured as neurospheres. Neurospheres from four patients were used to screen the NCATS pharmaceutical collection (NPC) library of approved drugs and bioactive compounds. […] The neurospheres were incubated with drugs for 48 hours in 1536-well format, then assayed with an ATP content cell viability assay. […] These hits were cherry picked to confirm activity in the four original GBM lines screened plus three other slower growing GMB lines (unable to yield enough cells for a full primary screen). Variable activities of the confirmed primary hits in the different GBM patient lines were observed. The patient line 206 responded to the greatest number of compounds and line 923 responded to the least amount of active compounds.
In the case of `NC(N)=N/N=C/c1c(Cl)cccc1Cl`, the Potency result was “inactive”.

As to `O=C(O)CP(=O)(O)O`, the Potency entry is “inactive”. The entry for `CN=C(NC#N)NCCSCc1nc[nH]c1C` is “inactive”; for `CCn1ccnc1CC1COc2ccccc2O1` (stereo not given) it is “inactive”. The entry for `CC(=O)Oc1cc(C(C)C)c(OCCN(C)C)cc1C` is “inactive”. The entry for `CCCN(CCC)CCc1cccc2c1CC(=O)N2` is “inactive”; for `CC(C)(C)c1ccc(C(=O)CCCN2CCC(OC(c3ccccc3)c3ccccc3)CC2)cc1` it is 12.6 µM (active); for `Cc1nnc(SCC2=C(C(=O)O)N3C(=O)[C@@H](NC(=O)Cn4cnnn4)[C@H]3SC2)s1` it is “inactive”. Regarding `Cc1nc2sccn2c(=O)c1CCN1CCC(=C(c2ccc(F)cc2)c2ccc(F)cc2)CC1`, the Potency is 20 µM (active). The figure for `CC(C)COCC(CN(Cc1ccccc1)c1ccccc1)N1CCCC1` (stereo not given) is 35.5 µM (active). On to `CN(C)[C@@H]1C(=O)C(C(N)=O)=C(O)[C@@]2(O)C(=O)C3=C(O)c4c(O)ccc(Cl)c4[C@@H](O)[C@H]3C[C@@H]12`, for which the Potency entry was “inactive”. The entry for `NC(=O)c1ncn([C@@H]2O[C@H](CO)[C@@H](O)[C@H]2O)c1O` is “inactive”; for `O=C1NCN(c2ccccc2)C12CCN(CCCC(c1ccc(F)cc1)c1ccc(F)cc1)CC2` it is 12.6 µM (active). The entry for `COC(=O)[C@H]1[C@H]2C[C@@H]3c4[nH]c5cc(OC)ccc5c4CCN3C[C@H]2C[C@@H](OC(=O)c2cc(OC)c(OC)c(OC)c2)[C@@H]1OC` is “inactive”; for `CC(C)NNC(=O)c1ccncc1` it is “inactive”; for `CC(=O)OC(C)C[N+](C)(C)C` (stereo not given) it is “inactive”. The entry for `CN1C[C@H](C(=O)N[C@]2(C)O[C@@]3(O)[C@@H]4CCCN4C(=O)[C@H](Cc4ccccc4)N3C2=O)C[C@@H]2c3cccc4[nH]cc(c34)C[C@H]21` is “inactive”; for `Cc1nc2ccccn2c(=O)c1CCN1CCC(C(=O)c2ccc(F)cc2)CC1` it is “inactive”; for `O=C1CC2(CCCC2)CC(=O)N1CCCCN1CCN(c2ncccn2)CC1` it is “inactive”. For the compound `CN(C)CCN(Cc1cccs1)c1ccccn1`, the Potency entry was “inactive”. The entry for `CCN1CCc2nc(N)oc2CC1` is “inactive”. Consider `NC(=O)N1c2ccccc2C=Cc2ccccc21`, for which the Potency entry was “inactive”.

In the case of `NCCCNCCSP(=O)(O)O`, the Potency entry was “inactive”. Regarding `CCN(CC)CCNC(=O)c1ccc(NC(C)=O)cc1`, the Potency result was “inactive”. The entry for `CCCNC(C)C(=O)Nc1ccccc1C` (stereo not given) is “inactive”.

Consider `CSc1ccc(C(=O)c2[nH]c(=O)[nH]c2C)cc1`, for which the Potency result is “inactive”. The entry for `CCOC(=O)c1cnc2c(cnn2CC)c1NN=C(C)C` is “inactive”; for `CO[C@@]1(NC(=O)CSCC#N)C(=O)N2C(C(=O)O)=C(CSc3nnnn3C)CS[C@@H]21` it is “inactive”. The figure for `C[n+]1cc2c3c(ccc2c2ccc4cc5c(cc4c21)OCO5)OCO3` is 4.47 µM (active); for `Nc1c2c(nc3ccccc13)CCCC2O` (stereo not given) it is “inactive”; for `CCCCOCCOCCOCc1cc2c(cc1CCC)OCO2` it is “inactive”. The entry for `C(=C\c1ccccc1)/CN1CCN(C(c2ccccc2)c2ccccc2)CC1` is “inactive”; for `C#CCN(C)CCCOc1ccc(Cl)cc1Cl` it is “inactive”; for `Cc1ccc(/C(=C\CN2CCCC2)c2ccccn2)cc1` it is “inactive”.

As for `CCn1cc(C(=O)O)c(=O)c2cc3c(cc21)OCO3`, the Potency result was “inactive”.

On to `C[N+](C)(C)CCOC(N)=O`, for which the Potency entry was “inactive”. The entry for `COc1cc(Cc2cnc(N)nc2N)cc(OC)c1OC` is “inactive”; for `COCCc1ccc(OCC(O)CNC(C)C)cc1` (stereo not given) it is “inactive”; for `CC(=O)Nc1nnc(S(N)(=O)=O)s1` it is “inactive”.

In the case of `CN(C)C(=O)Oc1ccc[n+](C)c1`, the Potency result is “inactive”.
